# The list is not random: actives were taken first. Their share in the collection is about 3.1%.
# SARS 3CLpro inh-1 = SARS-CoV 3CLpro protease inhibition. actives 0.14% (n = 290,000). recombinant SARS-CoV 3CLpro, quenched FRET peptide cleavage. inhibition, % at 6 µM. P0C6X7; in the data active means inhibition above about 12%
# GDH-TPI counter = inhibits GDH-TPI coupling enzymes, artifact for Mtb FBA screen; GDH-TPI coupled enzyme counterscreen, NADH absorbance; inhibition, % at 4.8 µM; actives 1.2% (n = 360,000); AID 588335; in the data active means inhibition above about 30%;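 further: 0% = DMSO wells and 100% = wells lacking the enzyme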
# FBA Mtb inh = Mtb fructose-bisphosphate aldolase inhibition; actives 2.3% (n = 360,000); purified M. tuberculosis FBA, fluorescence read-out; P9WQA3; inhibition, % at 1 µM; AID 588726; in the data active means inhibition above about 27%;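 further: 0% = vehicle and 100% = reference inhibitor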
# Target sequence (P9WQA3 whole entry, looked up): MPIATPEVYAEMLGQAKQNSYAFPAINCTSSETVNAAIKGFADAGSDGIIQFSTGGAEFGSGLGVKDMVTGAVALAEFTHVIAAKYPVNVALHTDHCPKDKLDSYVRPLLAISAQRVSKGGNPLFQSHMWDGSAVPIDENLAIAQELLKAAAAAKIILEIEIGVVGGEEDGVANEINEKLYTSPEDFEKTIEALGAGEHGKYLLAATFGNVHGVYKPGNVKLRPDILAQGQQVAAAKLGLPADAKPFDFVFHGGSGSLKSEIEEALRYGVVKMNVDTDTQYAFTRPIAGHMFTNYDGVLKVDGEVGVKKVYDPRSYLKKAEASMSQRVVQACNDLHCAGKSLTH
# BioA inh = BioA (M. tuberculosis) enzyme inhibition. purified M. tuberculosis BioA enzyme, plate reader. inhibition, % at 9.99 µM. actives 0.096% (n = 360,000). AID 602481; in the data active means inhibition above about 40%
# FadD28 binding = inhibitors of Mycobacterium tuberculosis FadD28 bisubstrate binding; FadD28 bisubstrate probe binding, fluorescence polarization; inhibition, % at 12.5 µM; actives 0.22% (n = 360,000); AID 588549; in the data active means inhibition above about 8.5%, passing the limit was not always enough
# SARS 3CLpro inh-2 = SARS 3CLpro inhibition, confirmation assay; shares compounds with SARS 3CLpro inh-1; QFRET protease activity assay; inhibition, % at 6 µM; actives 36% (n = 380); AID 1879; in the data active means inhibition above about 13%
# Active calls of the source: *; u = inconclusive; x = not tested or not shown; + = active, no number.
SMILES,SARS 3CLpro inh-1,GDH-TPI counter,FBA Mtb inh,BioA inh,FadD28 binding,SARS 3CLpro inh-2
CC(C)C(NC(=O)c1ccc2c(c1)OCO2)C(=O)N/N=C/c1cccs1 (stereo not given),0.0,14.8,0.3,-3.3,u,x
CC(=O)N1[C@@H](CO)[C@@H](c2ccc(-c3ccc(F)cc3)cc2)[C@@H]1CNC(=O)C1CC1,x,x,x,-4.0,x,x
CC1CCC2C(=O)N(c3cc(Cl)ccc3OC(=O)c3ccco3)C(=O)C2C1 (stereo not given),45.9*,14.9,-0.2,0.4,-1.1,60.2*
C[C@@H]1CN([C@@H](C)CO)C(=O)Cc2cc(NC(=O)C3CCCCC3)ccc2O[C@H]1CN(C)Cc1ccc(Oc2ccccc2)cc1,x,x,x,-2.6,x,x
O=C(Oc1ccc(Br)cc1C(=O)/C=C/c1ccccc1F)c1ccco1,21.8*,4.0,-1.9,-4.5,-4.5,42.9*
Cn1cnc2cc(NC(=O)c3ccc(Cl)cc3)ccc21,32.6*,-7.2,0.5,1.3,-1.2,31.5*
CC(C)(C)OC(=O)NCCC(=O)Oc1ccc2ccc(=O)oc2c1,28.9*,10.3,+,-0.5,-1.5,59.2*
C[C@@H]1CN([C@@H](C)CO)S(=O)(=O)c2ccc(-c3cncnc3)cc2O[C@H]1CN(C)C(=O)C1CCC1,x,x,x,-0.9,x,x
C[C@H](CO)N1C[C@H](C)[C@H](CN(C)S(=O)(=O)c2ccc(Cl)cc2)Oc2c(NC(=O)C3CC3)cccc2C1=O,x,x,x,5.2,x,x
Oc1ccc(Cl)cc1Cc1cc(Cl)ccc1O,13.0*,16.9,5.9,4.2,-16.1,7.2
O=C1CSC(=S)N1N=Cc1ccccc1O,x,13.8,-2.1,x,-2.3,x
CO[C@@H]1CN(C)C(=O)c2ccc(NC(C)=O)cc2OC[C@H](C)N(Cc2cc(F)ccc2F)C[C@H]1C,x,x,x,1.1,x,x
O=C1N/C(=N\N=C\c2cccs2)SC1Cc1ccc(Cl)c(Cl)c1 (stereo not given),0.8,12.2,1.8,x,0.0,x
Cc1ccc(C(=O)NC(C#N)=C(Cl)Cl)cc1,13.0*,x,x,x,x,0.8
Cn1nc(-c2ccc(Cl)cc2)nc2c(=O)n(C)c(=O)nc1-2,18.1*,x,x,1.8,x,48.3*
O=C(COc1ccccc1Br)c1ccc2c(c1)OCO2,x,2.8,-4.6,-1.1,-6.7,x
CO[C@@H]1CN(C)C(=O)c2cc(NS(=O)(=O)c3cccc(C)c3)ccc2OC[C@@H](C)N(C(=O)Cc2cccnc2)C[C@H]1C,x,x,x,0.8,x,x
COc1cccc(C2C=C(c3cccs3)Nc3ncnn32)c1OC (stereo not given),-1.7,12.2,5.0,-1.2,-3.0,x
COc1ccc(N(C(=O)Cn2nnc3ccccc32)C2(C(=O)NC3CCCC3)CCCCC2)cc1,30.2*,0.0,-0.5,x,-0.9,42.9*
O=C(Cn1nnc(-c2ccccc2NC(=O)c2ccccc2F)n1)NCc1ccco1,12.4*,0.0,-1.6,-0.7,-1.7,0.8
Cc1ccc(-n2c(Cc3cccn3C)nnc2SCC(=O)Nc2ccc3c(c2)OCO3)cc1,14.0*,-4.4,0.2,2.2,-2.0,2.0
CN(C)CCCNC(=O)C[C@@H]1CC[C@H]2[C@H](COc3ccc(NC(=O)c4ccc5c(c4)OCO5)cc3C(=O)N2C)O1,x,x,x,1.9,x,x
COC(=O)c1cc2sccc2n1CC(=O)Nc1ccc(OC)c(OC)c1OC,14.0*,4.5,-0.8,4.3,-0.3,-3.7
Cc1ccc(Cn2ccc(NC(=O)c3cc(-c4ccc(Cl)cc4)on3)n2)cc1,-5.8,5.5,1.5,x,0.1,x
CN(C)c1ccccc1C(=O)c1ccccc1N(C)C,-2.0,28.6,1.1,2.3,-0.1,x
SMILES,SARS 3CLpro inh-1,GDH-TPI counter,FBA Mtb inh,BioA inh,FadD28 binding,SARS 3CLpro inh-2
COc1ccccc1-c1ccc([C@@H]2[C@@H](CO)N3CCCCN(C(=O)NC4CCCC4)C[C@H]23)cc1,x,x,x,-4.3,x,x
O=C(NCC(=O)N1CCN(Cc2ccccc2)CC1)c1ccc(Br)cc1,12.3*,9.8,0.0,-0.4,-4.1,1.5
N#Cc1c(NC(=S)NC(=O)c2ccccc2)sc2c1CCC2,21.2*,20.2,-4.0,0.7,-0.3,-2.6
CNC[C@H]1Oc2ccc(NC(=O)Nc3ccc4c(c3)OCO4)cc2CC(=O)N([C@@H](C)CO)C[C@H]1C,x,x,x,-2.2,x,x
CCCCCn1c(CN2CCN(Cc3ccccc3)CC2)nc2c1c(=O)[nH]c(=O)n2C,12.6*,1.5,6.2,0.7,-0.6,2.0
CCOC(=O)c1c(C)oc2c1c1c(c3ccccc32)OCN(Cc2ccccn2)C1,12.6*,-1.2,-1.7,x,-0.3,-2.6
CCCCOc1ncnc2c1[nH]c1ccc(OCC)cc12,-3.3,8.6,7.7,-0.4,-3.1,x
COC(=O)C1=C(C)NC(=S)NC1c1ccc(-c2ccccc2C(=O)OC)o1 (stereo not given),13.1*,3.1,2.0,x,-4.8,-5.0
C[C@H](O)C#Cc1cnc2c(c1)C(=O)N([C@H](C)CO)C[C@@H](C)[C@H](CN(C)C(=O)c1ccccc1F)O2,x,x,x,0.8,x,x
O=C(Nc1ccc(Cl)c(Cl)c1)N[C@H]1CC[C@H](CCn2cc(C3CCCCC3)nn2)O[C@@H]1CO,x,x,x,1.7,x,x
C[C@H](CO)N1C[C@H](C)[C@@H](CN(C)S(=O)(=O)c2cccs2)Oc2ccc(NC(=O)Cn3cnnn3)cc2CC1=O,x,x,x,2.7,x,x
Cc1ccc(C(=O)NC(=C(Cl)Cl)S(=O)(=O)c2ccccc2)cc1,21.2*,0.0,0.9,x,-3.2,27.8*
Cc1ccccc1S(=O)(=O)N1C[C@@H](O)COC[C@@H]2O[C@@H](CC(=O)O)CC[C@H]21,x,x,x,-2.3,x,x
CC(=O)NC1C(=O)N(CCN2CCOCC2)c2ccc(F)cc21 (stereo not given),12.3*,1.5,-3.8,x,0.2,44.6*
NC(=O)CCn1c(C(=O)c2ccc(Cl)cc2)c2ccccc2[n+]1[O-],46.5*,4.3,-2.7,1.4,0.4,47.8*
CSc1cccc(NC(=O)Cc2ccccc2[N+](=O)[O-])c1,13.6*,1.3,1.9,x,4.3,6.2
Cc1ccc(C)c(OC(C)C(=O)Nc2nccs2)c1 (stereo not given),12.6*,-0.7,-0.4,-1.2,0.7,0.0
COc1cc(OC)cc(C(=O)Nc2cccc3ccccc23)c1,-2.1,6.0,-2.1,-1.2,-4.8,x
COc1ccc(N=Cc2c(O)[nH]c3ccccc23)cc1,-1.3,17.4,-0.4,-1.5,0.0,x
O=C(NN1C(=O)/C(=C/c2ccc(O)cc2)SC1=S)c1ccccc1O,13.3*,8.1,-14.9,-15.1,18.9*,-2.1
